Screening data as filed in PubChem BioAssay.
A selection: hits, their analogues and other compounds. The true share with any hit is near 12%.
Shiga toxin inh – Shiga toxin inhibition | 290,000 compounds, 9.2% hits | AID 2315 | Vero cells, Shiga toxin protein synthesis inhibition reporter | inhibition, % at 38.7 µM; in the data active = inhibition mostly above about 28%, no sharp cut-off; inactive = mostly below about 43%
NS1 function inh – influenza NS1 inhibition | Potency, µM (titrated, usually from 46.1 µM) | 270,000 compounds, 0.4% hits; also: actives are rising curves; nearly all actives have a fitted effect of over 50% in size
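OD600 was taken as the measure of yeast growth restored by compound in an NS1-expressing S. cerevisiae strain. Cells had been washed out of glucose medium and diluted 1:100 into galactose -URA medium, pH 6.0.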
Cycloheximide cs – counter-screen hit for Shiga toxin inhibitors, cycloheximide; 300,000 compounds, 12% hits; max response, %; cell reporter, cycloheximide protein synthesis inhibition counterscreen; in the data active = max response mostly above about 13%, no sharp cut-off; inactive = mostly below about 14%; also: read at 38.3 µM for the half of the compounds with a filed dose
SARS PLP yeast – inhibitors of SARS-CoV papain-like protease in yeast; S. cerevisiae expressing SARS-CoV PLpro, growth rescue; Potency, µM (highest dose often 32.9 µM), actives largely listed as activators; 330,000 compounds, 0.19% hits; AID 485353; also: nearly all actives have a fitted effect of over 55% in size
Large screens that a line does not name were inactive. Unless noted, calls follow the shape of the full dose curve.

CCCCNC(=O)Cn1cnc2sc(C)c(S(=O)(=O)N3CCN(c4ncccn4)CC3)c2c1=O	none (no result: NS1 function inh)
COc1ccc(-c2cc(C(=O)Nc3c(F)cc(F)cc3Br)no2)cc1	Shiga toxin inh 67.3, Cycloheximide cs 15.6
O=C(c1cc(-c2ccccc2)on1)N1CCc2ccccc2C1	none
Cc1ccc(CN(C(=O)Cn2nnc3ccccc32)C(C(=O)NCc2ccco2)c2cccs2)cc1 (stereo not drawn)	Shiga toxin inh 57.4, Cycloheximide cs 18.8
COc1ccc(/C=C/C(=O)Nc2ccc(OC)cc2[N+](=O)[O-])cc1	none
O=C(COC(=O)c1ccc2ccccc2n1)NCc1ccccc1	none
O=C(/C=C/c1ccccc1)NNC(=O)c1cccs1	Cycloheximide cs 23
O=C(CCN1CCOCC1)Nc1ccc(F)cc1F	none (no result: Shiga toxin inh, Cycloheximide cs, SARS PLP yeast)
CN1CCN(C(=O)/C=C/c2ccc([N+](=O)[O-])o2)CC1	Shiga toxin inh 29, Cycloheximide cs 19
Cc1cccc(-n2ncc3c(NNC(=O)c4ccco4)ncnc32)c1	Cycloheximide cs 20
COc1ccc2oc(=Nc3cccc(F)c3)c(C(N)=O)cc2c1	Shiga toxin inh 73, Cycloheximide cs 34 (no result: NS1 function inh)
CCCCN(C)C(=O)CCC(=O)Nc1ccc2nc(N3CCN(C)CC3)cc(C)c2c1	none (no result: NS1 function inh)
Cc1nc(-c2ccccc2)sc1C(=O)Nc1ccc(S(N)(=O)=O)cc1	none
Cc1c2cnn(CC(=O)N3CCC4(CC3)OCCO4)c(=O)c2c(C)n1Cc1ccccc1Cl	Cycloheximide cs 14
COC(=O)C(CCSC)NC(=O)c1cc2c(n(-c3ccccc3)c1=O)CC(C)(C)CC2=O (stereo not drawn)	none
C[C@@H](CSC(=N)N)C(N)=O	none (no result: Shiga toxin inh, Cycloheximide cs, SARS PLP yeast)
O=C(O)[C@@]1(CCCCCCOc2ccc(Cl)cc2)CO1	none (no result: NS1 function inh, SARS PLP yeast)
C=CCn1c(COC)nnc1SCC(=O)c1ccc(F)cc1	Shiga toxin inh 44, Cycloheximide cs 16
COc1ccc(S(=O)(=O)NC(C)C(=O)NCc2ccncc2)cc1OC (stereo not drawn)	none
CC(C(=O)N1CCCCC1)n1sc2ccccc2c1=O (stereo not drawn)	Shiga toxin inh 67, Cycloheximide cs 31
Cc1ccc(NC(=O)CCc2c(C)nn(-c3ccc(N4CCCCC4)nn3)c2C)cc1F	Shiga toxin inh 71, Cycloheximide cs 41
CCOc1ccc(NC(=O)CC(=O)Nc2ccc(OCC)cc2)cc1	Shiga toxin inh 67
CCCC1(CCC)NC(=O)N(CC(=O)Nc2ccc3c(c2)OCCO3)C1=O	none (no result: Shiga toxin inh, NS1 function inh, Cycloheximide cs)
CCOC(=O)Cc1nc(-c2cccc(C(F)(F)F)c2)no1	none (no result: NS1 function inh)
Cc1cccc(C)c1NC(=O)c1c(C)nn(-c2ccccc2)c1Cl	none
CNC(=O)COC(=O)c1cccc(S(=O)(=O)N2CCN(c3ccc(F)cc3)CC2)c1	none
CSc1ccc(/C=C(\C#N)C(=O)Nc2cccc(C)c2)cc1	Cycloheximide cs 22
c1ccc2nc3c(nc2c1)c1ccccc1n3CCN1CCOCC1	Shiga toxin inh 42.0
COc1ccc(NC(=O)C2CCCC2)cc1	none
Cc1cccc(-c2sc(Nc3ccccc3)n[n+]2-c2ccccc2)c1	none (no result: Shiga toxin inh, NS1 function inh, Cycloheximide cs)
O=C(COc1cc2oc(=O)c3c(c2cc1Cl)CCC3)Nc1cccnc1	Cycloheximide cs 28
O=C(C[n+]1ccccc1)N/N=C/c1ccccc1[N+](=O)[O-]	none
CCOP1(=O)OCC2OC(n3cnc4c(N)ncnc43)C(O)C2O1 (stereo not drawn)	none
Cc1ccccc1OCC(=O)OCC(=O)c1ccc(-c2ccccc2)cc1	none
Cc1ccsc1C(=O)OCC(=O)N1CCc2ccccc2C1	Shiga toxin inh 115.1, Cycloheximide cs 45.2 (no result: NS1 function inh)
N/C(=N\OC(=O)c1ccc(Cl)cc1Cl)c1ccccc1	Shiga toxin inh 127, Cycloheximide cs 56
CN(C)c1ccc(/C=N/NC(=O)CSc2ccccn2)cc1	Shiga toxin inh 56, Cycloheximide cs 40
CC(=O)CCc1c(C)c2cc(C)ccc2[nH]c1=O	Cycloheximide cs 33
O=S(=O)(Nc1cccc(Cl)c1)c1cccc(-n2cnnn2)c1	none (no result: Shiga toxin inh, NS1 function inh, Cycloheximide cs)
O=C(NCC(O)c1ccccc1)Nc1cccs1 (stereo not drawn)	Cycloheximide cs 24
CC1=NN2C(=N)/C(=C\c3cc(C)n(-c4ccccc4)c3C)C(=O)N=C2S1	none (no result: NS1 function inh)
CN(Cc1ccccc1)C(=O)c1ccc([N+](=O)[O-])o1	Shiga toxin inh 42, Cycloheximide cs 19
Cc1cccc(Nc2nnc(SCC(=O)Nc3cccc(S(=O)(=O)N4CCCCC4)c3)s2)c1	Shiga toxin inh 77.5, NS1 function inh inconclusive, Cycloheximide cs 29.2
COCCCN(C(=O)CCSc1ccc(F)cc1)c1c(N)n(Cc2ccccc2)c(=O)[nH]c1=O	none (no result: Shiga toxin inh, NS1 function inh, Cycloheximide cs)
